PubChem BioAssay AID2314 (National Center for Advancing Translational Sciences (NCATS), 2010)
Values joined by “and” are separate entries in the source; they are usually repeats but may differ in a detail not shown here. Equal values may be shown once. The campaign covered roughly 300,000 compounds. About 37,000 (12%) were called active. This excerpt belongs to a sample that is enriched for actives. Values without a mark were called inactive. Cut-off read from the data, not from the text of the source: active = max response mostly above about 13% (no sharp cut-off); inactive = mostly below about 14%.

Assay: Cycloheximide Counterscreen for Small Molecule Inhibitors of Shiga Toxin; note: read at 38.3 µM for the half of the compounds with a filed dose; 0% is about no effect
Conditions: cell reporter, cycloheximide protein synthesis inhibition counterscreen; active compounds read high

| SMILES | max response |
| --- | --- |
| CC(=O)c1ccccc1OCc1ccc(C(=O)c2ccccc2)cc1 | 2.75% |
| Cc1ccnc(NC(=O)c2ccc(NC(=O)c3ccco3)cc2)c1 | 36.1% (active) |
| CC(C)(C)NC(=O)NC(=O)COC(=O)C1c2ccccc2Oc2ccccc21 | 0.419% |
| Cc1cccc(N2CCC(NCc3c(C(=O)N4CCCCC4)nc4c(C)cccn34)CC2)c1 | -4.59% |
| CC1=C(C(N)=O)C(c2ccc(F)cc2)n2nc(CCCO)nc2N1 (stereo not given) | 5.22% |
| CCOc1ccc(NC(=O)C/C(C)=N/NC(=O)Cc2cccs2)cc1 | 11.9% |
| Nc1ccc(-c2sc(N)nc2-c2ccccc2)cc1 | 1.13% |
| CCOc1ccc(C2C(C#N)=C(N)N(N(C)C)C3=C2C(=O)CCC3)cc1 (stereo not given) | 0.68% |
| CC1CC(C)CN(C(=O)CSc2ccsc2[N+](=O)[O-])C1 (stereo not given) | 25.5% |
| OC(COc1ccc(Br)cc1)CN1CCCC1 (stereo not given) | -1.85% |
| CC(=O)Oc1ccc(N(C(C)=O)S(=O)(=O)c2ccc3ccccc3c2)cc1Br | -1.7% |
| COc1ccc(-c2nn(-c3ccccc3)cc2C(=O)Nc2nc(CC(C)=O)ns2)cc1 | 9.17% |
| O=C(Cn1nc([N+](=O)[O-])nc1Br)NC1CCCCC1 | -4.71% |
| CCc1ccccc1NC(=O)CCOc1ccccc1 | 0.846% |
| c1csc(-c2cn3c(n2)SCC3)c1 | 22.4% (active) |
| CCc1nnc(NS(=O)(=O)c2ccc(NC(=S)NC(=O)c3cccs3)cc2)s1 | 0.706% |
| CC(C)COC(=O)n1c(=O)oc2ccc(S(=O)(=O)N3CCCCC3)cc21 | -3.35% |
| CCC(C)Sc1nnc(-c2c[nH]c3ccccc23)n1CCOC (stereo not given) | -2.17% |
| CC(=O)c1sc(N/N=C/c2ccc(C(C)C)cc2)nc1C | 43% (active) |
| COc1ccc(C(=O)n2nc(C)c(Br)c2C)cc1OC | -2.74% |
| C/C(=N\NS(=O)(=O)c1ccc(Br)cc1)c1cccs1 | -1.14% |
| COC(=O)C1=C(Nc2ccc(C)cc2)C=C(C)C(C(=O)OC)C1c1ccc(F)cc1 (stereo not given) | 10.3% |
| CCOC(=O)C1=C(O)CSC1=Nc1cccc(Cl)c1 | -2.53% |
| COc1cc(CN2CCC(C(N)=O)CC2)ccc1OCc1ccccc1 | 34.9% (active) |

| SMILES | max response |
| --- | --- |
| CC(=O)c1cccc(NC(=S)N2CCCC2)c1 | 0.199% |
| NC(=O)COc1ccc2c3c(c(=O)oc2c1)CCCCC3 | 12.8% (active) |
| Cc1ccc(Oc2ccc(N)cc2)cc1 | 14.2% (active) |
| CC(C)(C)C(=O)CSc1nc2ccccc2o1 | 34.5% (active) |
| CCn1c(=O)c([N+](=O)[O-])c(NCc2ccc3c(c2)OCO3)c2ccccc21 | -2.03% |
| CCN(CC)c1ccc(/C=N/NC(=O)CNC(=O)c2cccs2)cc1 | 19.2% (active) |
| CC(=O)Nc1ccc(S(=O)(=O)N2CCN(CCCOc3cc(C)ccc3C)CC2)cc1 | -1.97% |
| COc1ccc(C(=O)Nc2nc(-c3ccc(OC)cc3)c(-c3ccc([N+](=O)[O-])cc3)s2)cc1 | 9.79% |
| CCc1ccc(N(C(=O)c2csnn2)C(C(=O)NC2CCCCC2)c2ccncc2)cc1 (stereo not given) | 8.95% |
| Cc1ccc2c(=O)oc(N(C)C)nc2c1 | -3.11% |
| COC(=O)c1c(NC(=O)C(=O)N2CCCCC2)sc2c1CC(C)(C)OC2 | -2.72% |
| CCc1nc(Nc2ccc(NC(C)=O)cc2)c2oc3ccccc3c2n1 | -3.08% |
| S=c1[nH]nc(CSCc2ccc(Cl)cc2Cl)n1-c1ccccc1 | -1.69% |
| Cn1c(NC(=O)c2ccc3c(c2)OCO3)cc(=O)n(C)c1=O | -4.72% |
| COc1ccc(-c2nn(-c3ccccc3)cc2/C=C2/SC(=S)N(CCCC(=O)O)C2=O)c(C)c1 | -2.33% |
| Cc1ccc(S(=O)(=O)N(C)C)cc1NC(=O)C1Cc2ccccc2CN1C(=O)c1ccco1 (stereo not given) | -2.92% |
| CC1CCCCN1CCCNc1ccc(C(CC(N)=O)NC(=O)c2ccccc2)cc1[N+](=O)[O-] (stereo not given) | -1.02% |
| COc1ccccc1C(=O)NNC(=O)CCN1C(=O)/C(=C\c2ccccc2)SC1=S | -3.61% |
| O=C(COc1ccc(Cl)cc1)Nc1ccccc1CO | 19.6% (active) |
| COc1cc(OC)c2ccc(=O)oc2c1C(CCN1CCN(c2ccccc2)CC1)c1ccc2c(c1)OCO2 (stereo not given) | 1.12% and 1.78% |
| COc1ccc(Cl)cc1NC(=O)CN(C)C(=O)CCCc1c[nH]c2ccccc12 | -3.1% |
| COc1ccccc1C(C)NC(=O)Cc1ccsc1 (stereo not given) | 5.18% |
| O=C1OCCN1C(=O)[C@H]1[C@H](c2ccc(F)cc2)C(c2ccccc2)=NN1c1ccc(Br)cc1 | 5.32% |
| CCCN1CCn2c3c(c4cc(Br)ccc42)CCCC31 (stereo not given) | 25.3% (active) |

| SMILES | max response |
| --- | --- |
| COc1ccc(-c2ocnc2C(=O)Nc2ccc3c(c2)CCC3)cc1 | -4.1% |
| COc1ccc(C(CC(=O)Nc2ccc(C)cc2)NC(=O)C(F)(F)F)cc1 (stereo not given) | 12.7% (active) |
| O=C(NNC(=S)NC1CC2CCC1C2)c1ccc(Cl)cc1 (stereo not given) | 11.9% (active) |
| COc1ccccc1C(=O)NC(=S)NC12CC3CC(CC(C3)C1)C2 | 13.4% |
| CCN(CC)c1ccc(/C=N/NC(=O)c2cnccn2)c(O)c1 | 28.1% (active) |
| Cc1cccc(C2=N/C(=C/c3cccs3)C(=O)O2)c1 | 29.6% (active) |
| O=C(N/N=C/c1cccc(Br)c1)c1ccc(N2CCCC2=O)cc1 | -5.81% |
| S=c1[nH]nc(-c2ccco2)n1/N=C/c1ccccc1 | -1.31% |
| CC1=C(C(=O)OC2CCCCC2)C(c2ccccc2F)NC(=O)N1 (stereo not given) | 13.8% |
| O=C(O)/C=C/C(=O)NNc1ccc([N+](=O)[O-])cc1 | 10.2% |
| Oc1ccc(CN2CCN(c3ncccn3)CC2)cc1 | -3.1% |
| Cc1ccc(CNC(=O)CN2CCN(Cc3ccc(Cl)cc3)C2=O)cc1 | -4.69% |
| CS(=O)(=O)N1CCN=C1SCc1ccc(F)cc1 | -2.32% |
| CCn1c(O)c(N=NC(=O)c2cccc(S(=O)(=O)N3CCCCC3)c2)c2ccccc21 | -2.88% |
| O=C(N/N=C/c1ccc(OCC2COCCO2)cc1)c1ccc(Br)cc1 (stereo not given) | 3.9% |
| CC(=O)c1nn(-c2cccc(Br)c2)cc1C(=O)c1cccc2ccccc12 | 4.07% |
| COc1ccc(C)cc1S(=O)(=O)N1CCN(S(=O)(=O)c2cc(C(=O)O)ccc2C)CC1 | 1.26% |
| CCN(CC)C(=O)COc1coc(CN2CCN(Cc3ccccc3)CC2)cc1=O | -3.15% |
| COc1cc(Cl)c(C)cc1NC(=O)CN1CCCCCC1 | 0.423% |
| CC1(C)Cc2ccccc2/C(=C/C(=O)c2ccccc2)N1 | 4.21% |
| O=C(Nc1ccc(Oc2ccccc2)cc1)c1ccco1 | 37.5% (active) |
| COc1ccccc1OCCNC(=O)CCNC(=O)c1ccccc1Cl | 5.13% |
| Oc1ccc2ccccc2c1N=Nc1nccs1 | 11.4% |
| Cc1cc(C(=O)N/N=C/c2ccccn2)c2ccccc2n1 | -8.99% |

| SMILES | max response |
| --- | --- |
| CCOC(=O)/C(=N\Nc1ccccc1Cl)N(C)C1CCS(=O)(=O)C1 (stereo not given) | -5.92% |
| O=C(CSc1ccc(-c2ccc(F)cc2)nn1)Nc1ccc2c(c1)OCCO2 | 10.9% |
| NNC(=O)c1ccc(Cl)cc1Cl | 9.54% |
| CCn1c(=N)c(C(=O)NCCCOC)cc2c(=O)n3cccc(C)c3nc21 | -3.15% |
| Oc1ccc(CNc2ccccc2O)cc1 | 35.8% (active) |
| Cc1ccc(S/C(=N\S(=O)(=O)c2ccc(Cl)cc2)c2ccccc2)cc1 | -3.74% |
| COc1ccc(C(=O)Nc2ccc(S(=O)(=O)Nc3onc(C)c3C)cc2)cc1OC | -2.06% |
| N#C/C(=C\c1cccnc1)C(=O)Nc1ccc(SC(F)F)cc1 | -2.71% |
| COc1ccc(-c2csc(Cc3nc(O)cs3)n2)cc1 | 37.4% (active) |
| COc1ccc(CN(C)C(=O)Cc2ccsc2)c(OC)c1OC | -2.85% |
| O=C(COC(=O)c1ccc(Oc2ccccc2)cc1)Nc1nnc(-c2ccccc2)o1 | 13.5% |
| C=C(Br)Cn1c(CCCC)nc2ccccc21 | 3.99% |
| Fc1ccc2nc(Nc3nc4c(s3)CCCC4)sc2c1 | 40.4% (active) |
| COc1ccccc1Nc1cc(C(=O)NCCCN(C)C2CCCCC2)c2ccccc2n1 | -15.5% |
| Cc1nc2ccc(C(=O)N3CCSCC3)cc2s1 | 11.3% (active) |
| O=C(Nc1ccc(-c2csc(Nc3cccc(C(F)(F)F)c3)n2)cc1)c1cccc(C(F)(F)F)c1 | -4.63% |
| O=C(CCN1C(=O)[C@@H]2Cc3ccccc3CN2C1=O)NCCc1ccccc1 | -1.26% |
| CN(C)S(=O)(=O)c1ccc(N2CCCC2)c(C(=O)Nc2cccc(F)c2)c1 | -3.38% |
| O=C(c1ccco1)N1CCN(C(=O)C2CC(c3ccc(F)cc3)=NO2)CC1 (stereo not given) | -6.02% |
| CCn1cc(/C=C(\NC(=O)c2ccc(C)cc2)C(=O)NCCN2CCOCC2)c2ccccc21 | -1.13% |
| Cc1cc(-c2nnc(SCC(=O)Nc3ccc(S(N)(=O)=O)cc3)n2N)n[nH]1 | 1.41% |
| CCn1c(=S)[nH]c2sc3c(c2c1=O)CCCCC3 | -1.45% |
| CN(c1ccc2nc3ccccc3c(=O)n2n1)C1CCCCC1 | -12.8% |
